Hits are enriched below; roughly 9.3% of the tested compounds scored in any of these assays.
SMN2 splice enh = SMN2 splice variant enhancement | Potency, µM (series often up to 46.1 µM), inactives show top-dose activity change, positive = activation, most hits filed as activators | HEK293 SMN2-luciferase splicing reporter, luminescence, 30-36 h | 210,000 compounds, 2.8% hits; further: % of control where 0% means no effect; nearly all actives have a fitted effect of over 55% in size
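qHTS luciferase splicing reporter: luminescence rises when SMN2 exon 7 is included in transfected HEK293 cells. Compound exposure lasted 30-36 h at 37C, with 4.5 mM final sodium butyrate as control, followed by a ONE-Glo read.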
FLuc counter = firefly luciferase modulation, counter-screen for miR-21 project. P08659. purified FLuc, Km substrates, luminescence inhibition. Potency, µM (titrated, usually from 57.5 µM), for the others: top-dose activity change, negative = inhibition, hits mostly inhibitors. 360,000 compounds, 6.9% hits. AID 588342;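 further: plate controls were vehicle for no effect and reference inhibitor for full effect; nearly all actives have a fitted effect of over 55% in size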
Target sequence (P08659 whole entry, looked up): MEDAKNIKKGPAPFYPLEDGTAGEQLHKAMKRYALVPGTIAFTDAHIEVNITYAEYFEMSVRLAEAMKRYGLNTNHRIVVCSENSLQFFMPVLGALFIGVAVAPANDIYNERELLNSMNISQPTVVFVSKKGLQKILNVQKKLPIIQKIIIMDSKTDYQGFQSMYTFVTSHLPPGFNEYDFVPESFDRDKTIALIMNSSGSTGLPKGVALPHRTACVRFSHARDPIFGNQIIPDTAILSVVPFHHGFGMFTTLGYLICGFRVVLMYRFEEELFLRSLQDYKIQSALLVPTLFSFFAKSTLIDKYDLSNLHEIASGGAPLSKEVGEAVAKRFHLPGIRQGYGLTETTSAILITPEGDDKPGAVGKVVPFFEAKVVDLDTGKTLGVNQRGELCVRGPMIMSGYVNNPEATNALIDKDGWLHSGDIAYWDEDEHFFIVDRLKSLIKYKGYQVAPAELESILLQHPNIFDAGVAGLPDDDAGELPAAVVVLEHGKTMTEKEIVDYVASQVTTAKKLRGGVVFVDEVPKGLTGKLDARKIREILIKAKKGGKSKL
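Biochemical qHTS of compounds, final roughly 60 µM downward over six points, against 10 nM purified firefly luciferase using Km concentrations of substrates (10 uM D-luciferin, 10 uM ATP) in Tris acetate pH 7.5 buffer; luminescence output.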
NPC1 prom act = activators of NPC1 promoter; Huh7 NPC1 promoter luciferase reporter, 24 h; Potency, µM (highest dose often 9.22 µM), for the others: at the highest dose activation, usual class: activators; 320,000 compounds, 2.4% hits; AID 485313; further: % of control where 0% means no effect; nearly all actives have a fitted effect of over 60% in size
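Compounds in DMSO were transferred onto Huh7 NPC1-luciferase reporter cells pre-incubated 2 h; after 24 h at 37 °C, Amplite reagent was dispensed and luminescence recorded 10 min later.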
Rab9 prom act = activators of Rab9 promoter | Potency, µM (series often up to 9.22 µM), inactives show at the highest dose activation, negative = inhibition, hits mostly activators | 320,000 compounds, 2.8% hits | Huh7 Rab9 promoter-luciferase reporter, luminescence, 24 h | AID 485297; further: % of control where 0% means no effect; nearly all actives have a fitted effect of over 60% in size
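Stable Rab9-luc Huh7, 1500 cells/well, 2 h settle; cmpd in DMSO, 24 h, 37 °C/5% CO2; luciferase reagent 10 min RT; luminescence.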
ELG1 genotox = inducers of genotoxicity in HEK293T ELG1-luciferase cells | HEK293T ELG1-luciferase reporter, luminescence, 16 h | Potency, µM (highest dose often 46 µM), inactives show at the top dose activity change, positive = activation, actives largely listed as activators | 330,000 compounds, 1.3% hits; further: % of control where 0% means no effect; nearly all actives have a fitted effect of over 60% in size
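DMSO vehicle served as control against compound-treated ELG1-luciferase HEK293T cells; exposure lasted 16 hr at 37 °C and 5% CO2, followed by ONE-Glo luminescence detection after 30 min.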
ELG1 DNA repair = ELG1-dependent DNA repair inhibition; HEK293T ELG1-luciferase reporter, luminescence, 16 h; DNA damage induced by 5-fluorouridine; Potency, µM (series often up to 46.1 µM), inactives show at the highest dose activity change, negative = inhibition, hits mostly inhibitors; 330,000 compounds, 2.3% hits; further: on the % scale 0 is the no-effect control and ±100 the full control effect; nearly all actives have a fitted effect of over 55% in size
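In this reporter screen, reduction of luminescence relative to DMSO vehicle indicated activity. Compounds and 5-fluorouridine were added together to 2,000 cells per well, incubated for 16 hr at 37 °C, then developed with ONE-Glo.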
Active calls of the source: *. The call rests on the fitted dose curve; in most records, active means well fitted curve in the direction sought with a large enough effect; inconclusive means small, poorly fitted or top-dose-only effect, or another doubt; inactive means no such curve, though single readings can be large; an effect the other way counts as inactive or inconclusive. Potency means the concentration at half of the fitted maximal effect.

Results for CCCNC(=O)NC(=O)CN1C(=O)NC(C)(c2ccc3ccccc3c2)C1=O (configuration not stated) ?
FLuc counter: -1%; NPC1 prom act: -1%; Rab9 prom act: -8%; ELG1 genotox: -1%; ELG1 DNA repair: -24%

How did Nc1nnc(SCC(=O)Nc2ccc(S(=O)(=O)N3CCOCC3)cc2)s1 do in these assays?
SMN2 splice enh: 14%; FLuc counter: 4%; NPC1 prom act: -5%; Rab9 prom act: -5%; ELG1 genotox: -3%; ELG1 DNA repair: 2%

How did CC(C)C(=O)Nc1ccc(-c2nc3cccnc3o2)cc1 do in these assays?
SMN2 splice enh: 4.5µM*; FLuc counter: 2.7µM*; NPC1 prom act: 0.56µM*; Rab9 prom act: 0.5µM*; ELG1 genotox: inconclusive; ELG1 DNA repair: inconclusive

How did COc1ccc(C2CC(c3ccccc3)=NN2c2ccc(N)cc2)cc1 (configuration not stated) do in these assays?
SMN2 splice enh: 8%; FLuc counter: 9.5µM*; NPC1 prom act: -5%; Rab9 prom act: 4%; ELG1 genotox: 13%; ELG1 DNA repair: -22%

What do the screens show for `CCOc1ccc(OCc2cccc(C(=O)O)c2)cc1`?
SMN2 splice enh: 0.032µM*; FLuc counter: 0.017µM*; NPC1 prom act: -22%; Rab9 prom act: -25%; ELG1 genotox: -29%; ELG1 DNA repair: inconclusive

What do the screens show for `Cc1nc2ccc(N=NC3=C(O)CC(C)(C)CC3=O)cc2s1`?
SMN2 splice enh: inconclusive; FLuc counter: 4.3µM*; NPC1 prom act: -2%; Rab9 prom act: 2%; ELG1 genotox: inconclusive; ELG1 DNA repair: inconclusive

How did O=C(NCc1ccncc1)C(=O)Nc1nc2ccccc2s1 do in these assays?
FLuc counter: 15µM*; NPC1 prom act: -1%; Rab9 prom act: 22%; ELG1 genotox: 16%; ELG1 DNA repair: 11%

Results for CCOCCCNc1nc(C(F)(F)F)nc2c1nnn2Cc1ccccc1Cl ?
FLuc counter: 1%; NPC1 prom act: -2%; Rab9 prom act: -6%; ELG1 genotox: -6%; ELG1 DNA repair: 18µM*

What do the screens show for `CN(C)c1ccc(CNc2ccc3c(c2)ncn3C)cc1`?
SMN2 splice enh: -13%; FLuc counter: inconclusive; NPC1 prom act: -1%; Rab9 prom act: -6%; ELG1 genotox: inconclusive; ELG1 DNA repair: inconclusive

How did Cc1ncc(C(=O)O)c(C(=O)O)c1N do in these assays?
FLuc counter: -1%; NPC1 prom act: -1%; Rab9 prom act: -2%; ELG1 genotox: 6%; ELG1 DNA repair: 21%

What do the screens show for `COC(=O)c1cccnc1-n1c(=O)c2cccnc2n(CC(=O)Nc2cccc(C(F)(F)F)c2)c1=O`?
SMN2 splice enh: -12%; FLuc counter: -2%

Results for c1ccc(-n2ncc3c(NCC4CCCO4)ncnc32)cc1 (configuration not stated) ?
SMN2 splice enh: -1%; FLuc counter: 17µM*; NPC1 prom act: 2µM*; Rab9 prom act: 3.5µM*; ELG1 genotox: 2%; ELG1 DNA repair: -2%

What do the screens show for `Cc1noc(C(=O)Nc2ccc(F)cc2F)c1Cl`?
FLuc counter: -3%; NPC1 prom act: 17%; Rab9 prom act: 27%; ELG1 genotox: 10%; ELG1 DNA repair: 0%

Results for Cc1ccccc1N=CC1=C(O)c2ccccc2C1=O ?
SMN2 splice enh: 8.9µM*; FLuc counter: 0.13µM*; NPC1 prom act: inconclusive; Rab9 prom act: 0.25µM*; ELG1 genotox: inconclusive; ELG1 DNA repair: inconclusive

Results for CC(=O)NCc1ccc(-c2csc(-c3cccs3)n2)cc1 ?
FLuc counter: 5.4µM*; NPC1 prom act: 2µM*; Rab9 prom act: 2.2µM*; ELG1 genotox: inconclusive; ELG1 DNA repair: inconclusive

How did Cc1ccc(C(=O)N2CCCC(CCC(=O)N3CCN(c4ccccn4)CC3)C2)cc1C (configuration not stated) do in these assays?
FLuc counter: -8%; NPC1 prom act: 0%; Rab9 prom act: -5%; ELG1 genotox: -8%; ELG1 DNA repair: 12µM*

What do the screens show for `COC(=O)c1ccc2c(c1)C(C)(C)C(/C=C/c1ccc(O)cc1)=[N+]2C`?
SMN2 splice enh: -93%; FLuc counter: 13µM*; NPC1 prom act: -37%; Rab9 prom act: -36%; ELG1 genotox: inconclusive; ELG1 DNA repair: inconclusive

What do the screens show for `CCOC(=O)c1cc(-c2ccc(OC(F)F)cc2)nc2nc(SC)[nH]c(=O)c12`?
FLuc counter: 6µM*; NPC1 prom act: 1%; Rab9 prom act: -4%; ELG1 genotox: -4%; ELG1 DNA repair: inconclusive

What do the screens show for `COC(=O)c1cnn2c(C(F)(F)F)cc(-c3ccccc3)nc12`?
SMN2 splice enh: -6%; FLuc counter: 2%; NPC1 prom act: -3%; Rab9 prom act: -3%; ELG1 genotox: -4%; ELG1 DNA repair: inconclusive

Results for COc1ccc(S(=O)(=O)N(C)c2ccc(C(=O)N3CCN(c4ccccc4)CC3)cc2)cc1OC ?
FLuc counter: 0%; NPC1 prom act: -4%; Rab9 prom act: -2%; ELG1 genotox: -21%; ELG1 DNA repair: 13µM*

Results for O=C(c1ccccc1Cl)N(Cc1ccco1)Cc1ccco1 ?
SMN2 splice enh: -7%; FLuc counter: 0%

Results for Cc1ccc(C)c(NC(=O)c2cnn3ccccc23)c1 ?
SMN2 splice enh: -5%; FLuc counter: inconclusive; NPC1 prom act: 2%; Rab9 prom act: 7%; ELG1 genotox: inconclusive; ELG1 DNA repair: inconclusive

What do the screens show for `CCOc1ccccc1CNC(=O)C1CCN(C(=O)c2sccc2-n2cccc2)CC1`?
SMN2 splice enh: -6%; FLuc counter: 0%; NPC1 prom act: 1%; Rab9 prom act: 1%; ELG1 genotox: -5%; ELG1 DNA repair: 13µM*

Results for CCOC(=O)CC1C(=O)NCCN1C(=O)c1ccc(Cl)cc1Cl (configuration not stated) ?
FLuc counter: 0%; NPC1 prom act: -2%; Rab9 prom act: inconclusive; ELG1 genotox: 0%; ELG1 DNA repair: 7%

How did COc1ccc(C)cc1NC(=O)CCc1c(C)nn(-c2ccc(N3CCCCC3)nn2)c1C do in these assays?
FLuc counter: 12µM*; NPC1 prom act: inconclusive; Rab9 prom act: inconclusive; ELG1 genotox: 4%; ELG1 DNA repair: inconclusive

Results for COc1cccc(NC(=O)C(OC(=O)c2cnc(C)cn2)c2ccccc2)c1 (configuration not stated) ?
FLuc counter: 4%; NPC1 prom act: 1%; Rab9 prom act: -4%; ELG1 genotox: 0%; ELG1 DNA repair: 2%

Results for CCOC(=O)Cn1c(=O)cc(-c2ccccc2)c2c(C)nn(C)c21 ?
FLuc counter: -14%

Screening results as filed in PubChem.
